Screening results (PubChem)
This is a sample that favours compounds with a hit; in the whole collection about 3% have one here.
14-3-3 Bad inh – inhibitors of 14-3-3 zeta/Bad binding, primary screen, biochemical, TR-FRET, bovine 14-3-3 zeta; 14-3-3 protein zeta/delta (Bos taurus), P63103; TR-FRET 14-3-3zeta/Dy647-pBad peptide displacement, 1 h; inhibition, % at 21.7 µM; 0.71% of 220,000 active;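 active means inhibition above about 70%, limit read from the data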
Target sequence (P63103 whole entry, looked up): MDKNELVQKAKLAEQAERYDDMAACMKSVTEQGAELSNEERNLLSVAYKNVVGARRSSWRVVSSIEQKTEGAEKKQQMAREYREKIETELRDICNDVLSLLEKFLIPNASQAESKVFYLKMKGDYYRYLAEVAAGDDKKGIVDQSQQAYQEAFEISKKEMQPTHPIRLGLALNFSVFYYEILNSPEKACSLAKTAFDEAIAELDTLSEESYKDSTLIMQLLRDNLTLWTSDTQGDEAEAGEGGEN
ROMK mod – ROMK potassium channel modulators, primary screen, cell-based, thallium flux, MLSMR library; Tet-inducible ROMK, thallium flux fluorescence; actives lie on both sides; B-score at 10 µM; 2% of 130,000 active; AID 1918, 2009;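 active means signal ratio slope over the read window, or its plate-corrected B-score, at least 3 SD from the plate mean, either direction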;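 further: B-score of the F/F0 ratio slope over 7 to 12 s after thallium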
Efa HMGR inh – inhibitors of E. faecalis class II HMGR, primary screen, biochemical, Enterococcus faecalis; inhibition, % at 10 µM; 0.41% of 190,000 active; AID 1066, 2008; purified E. faecalis HMGR, NADPH absorbance 340 nm kinetic;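 active means inhibition above a set limit, the median over all tested compounds plus 3 SD, cut at about 9.5% in these data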;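 further: enzyme runs in reverse so mevalonate oxidation gives rising NADPH absorbance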
m-calpain inh – inhibitors of pig calpain II, primary screen, biochemical, fluorogenic peptide substrate, 1536-well; inhibition, % at 16 µM; 0.37% of 220,000 active; purified calpain II, 30 min; AID 1236, 2008;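 active means inhibition above about 50%, limit read from the data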
L929 necroptosis – inhibitors of zVAD-triggered necroptosis, primary screen, L929 cells | viability rescue, % at 10 µM | L929 zVAD necroptosis rescue, ATP luminescence, 24 h; with zVAD 60 µM | AID 1377, 2008 | 0.38% of 220,000 active;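 active means activation, scaled between plate controls, above about 75%, limit read from the data; inactive means activation under that limit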
TNF necrop inh – inhibitors of TNF-alpha triggered necroptosis, primary screen, cell-based, Jurkat FADD-/-, single concentration | Jurkat FADD-/- TNF necroptosis rescue, ATP luminescence, 24 h; 0 = TNF only, 100 = no-TNF cells | activation (protection from cell death), % at 10 µM | 0.068% of 220,000 active;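 active means activation, meaning protection from cell death, of at least 50% relative to plate controls; inactive means activation below 50%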;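 further: necroptosis triggered by 40 ng/mL TNF-alpha added together with compound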
A number is an active result; – = inactive; · = no result shown; ! = not confirmed by another sample; [ ] = remark or other dose.

SMILES	14-3-3 Bad inh	ROMK mod	Efa HMGR inh	m-calpain inh	L929 necroptosis	TNF necrop inh
Cc1cccc(NC(=S)N=Nc2c(O)n(CN3CCOCC3)c3ccccc23)c1C	–	·	–	–	–	–
CCOc1ccccc1NC(=O)Cn1nnc(C(=O)NCc2ccco2)c1N	–	·	–	–	–	–
Cc1ccc(N2C(=O)N(CC(=O)C(C)(C)C)c3ccccc3S2(=O)=O)cc1	–	–	–	–	–	–
COc1ccc(CN2CCN(C(=O)CC(C)C)CC2)cc1OC	73.5	·	–	–	–	–
CC(C)(C)N(CC#CCC(O)(c1ccccc1)c1ccccc1)CCO	–	·	·	–	–	–
Cc1cc(C)nc(SCc2cc(=O)c(OC(=O)c3cc([N+](=O)[O-])ccc3Cl)co2)n1	–	·	–	–	–	–
O=C(CSc1nc2ccccc2c(=O)n1-c1ccccc1)N1CCc2ccccc21	–	·	–	68.2	–	–
CCOC(=O)CCc1c(C(=O)OCC)[nH]c(CC)c1C(=O)OCc1ccccc1	–	–	·	–	–	–
O=C(Nc1ccc(Cl)cc1)NC1CCCC1Cc1ccco1 (centres undefined)	–	–	–	–	–	–
Cn1nccc1NC(=O)CC1(CC(=O)O)CCCCC1	–	·	·	–	–	–
Fc1cccc(Cn2cc(C(=S)N3CCCCC3)c3ccccc32)c1	–	·	–	66	–	–
O=C(Nc1ccccc1)Nc1ccc2ncoc2c1	–	–	–	–	–	–
CCCCNC(=O)/C(=C/c1ccccc1)NC(C)=O	–	–	–	–	–	–
COc1ccc(N2CCCCn3c2nc2c3c(=O)n(C)c(=O)n2C)cc1	–	·	–	–	–	–
O=[N+]([O-])c1cc(Cl)cc(/C=N/Nc2nc3ccccc3s2)c1O	–	·	–	–	–	–
Cc1ccc(-c2nn(CC(=O)NCc3cc(-c4nn(C)c(=O)c5ccccc45)ccc3C)c(=O)c3ccccc23)cc1	71.7	–	–	–	–	–
O=C1N/C(=N\N=C\c2ccccn2)SC1Cc1cccc(SC(F)F)c1 (centres undefined)	–	·	–	–	82	–
OCCNCCOCCOc1ccccc1-c1ccccc1	–	–	–	–	–	–
CCn1c(SCC(=O)N2CCCc3ccccc32)nc2cccnc21	–	3.09	–	–	–	–
CCOC(=O)c1ccc(NC(=O)NCc2ccc(OC)cc2)cc1	79	–	–	–	–	–
Clc1ccccc1-c1nc(-c2ccncc2)no1	72.9	·	·	–	–	–
CN(C)S(=O)(=O)c1cccc(N=c2scc(-c3ccc4c(c3)NC(=O)CO4)n2CC2CCCO2)c1 (centres undefined)	70.4	–	–	–	–	–
Cc1cccc(C)c1OCCOC(=O)c1n[nH]c2ccccc12	89	–	–	–	–	–
N#CCCN/N=C(\Cc1nc2ccccc2[nH]1)c1ccccc1	–	–	–	–	–	–
O=C(NN1C(=O)/C(=C/C=C/c2ccco2)SC1=S)c1ccccc1O	75	·	·	–	–	–
SMILES	14-3-3 Bad inh	ROMK mod	Efa HMGR inh	m-calpain inh	L929 necroptosis	TNF necrop inh
OCCC1CN(Cc2cnc(-c3ccccc3)s2)CCN1Cc1ccccc1 (centres undefined)	–	·	–	–	–	–
O=C1c2cccc3cccc(c23)C(=O)N1CCN1CCN(C(=S)Nc2ccc(Cl)cc2)CC1	–	·	–	54	–	–
CC1=NOC(=O)/C1=C\c1ccc(-c2cccc(Cl)c2)o1	–	·	–	–	–	–
O=C(Nc1ccc2oc(-c3cccnc3)nc2c1)c1ccc2c(c1)OCCO2	81	–	–	–	–	–
CCCCSc1nnc(-c2ccc(C)cc2)c2ccccc12	–	–	–	52	–	–
C(=N\Nc1nc2ccccc2s1)/c1ccccn1	–	·	·	–	–	–
COc1ccccc1NS(=O)(=O)c1cccc(C(=O)N/N=C/c2ccc(NC(C)=O)cc2)c1	–	–	–	–	–	–
COc1oc(-c2ccc(Cl)cc2)nc1C(F)(F)F	–	·	21	–	–	–
O=C(NCc1cccnc1)Nc1cccc(F)c1	–	–	–	–	–	–
Cc1cccc(OCCn2c(=S)[nH]c3ccccc32)c1	–	–	11.3	–	–	–
Cc1nc2c(o1)CCc1ccccc1C2N1CCN(C)CC1 (centres undefined)	–	–	9.5!	–	–	–
CCOC(=O)c1c(NC(=O)C2CC2)sc2c1CC(C)(C)OC2	91	·	·	–	–	–
O=C(Cn1c(=O)c2c(ncn2Cc2ccccc2)n(Cc2ccccc2)c1=O)NC1CC1	–	·	–	–	–	–
CC(C)(C)c1nc(CN2CCOCC2)cc(CN2CCOCC2)c1O	79	–	–	–	–	–
COCCNC(=O)c1ccc2snnc2c1	–	·	–	–	–	–
COc1ccc(C)cc1NC(=O)C(Sc1nnnn1C)c1ccccc1 (centres undefined)	–	–	14.6	–	–	–
O=C(Cc1n[nH]c(=O)c2ccccc12)N1CCN(c2ccc(F)cc2)CC1	–	–	–	–	–	–
COc1ccc(/C=C/C(=O)NC(=S)Nc2ccc(C(=O)O)cc2)cc1	–	–	–	74	–	–
CCn1c(-c2nn(-c3ccc(C)cc3)ccc2=O)n[nH]c1=S	88	–	–	–	–	–
CN(C)S(=O)(=O)c1ccc(Cl)c(NC(=O)COC(=O)c2ccc(O)cc2)c1	–	–	–	–	–	–
Cc1ccc(C(=O)N(Cc2ccccc2)C(C)(C)C)cc1C	–	–	–	50.0	–	–
O=C(COc1ccc2oc(-c3ccccc3)cc(=O)c2c1)Nc1ccccc1	–	·	–	–	–	–
Cc1cc(-c2csc3nc[nH]c(=S)c23)cc(C)c1C	–	5.2	–	–	–	–
O=S(=O)(/N=C(/Nc1ccc(F)cc1F)c1ccccc1)c1ccc(Br)cc1	–	·	–	–	–	–
O=C(Nc1nccs1)c1cccc(N2C(=O)c3cccc4c([N+](=O)[O-])ccc(c34)C2=O)c1	76.5[fluorescence artefact?]	–	–	–	–	–
Cc1cccc(CC2CC(=O)N(c3nc4ccccc4s3)C2=O)c1 (centres undefined)	–	–	–	–	–	–
O=C(O)CC(C(=O)O)N1C(=O)/C(=C/C=C/c2ccco2)SC1=S (centres undefined)	74	·	·	–	–	–
O=C(O)CCCN1C(=O)/C(=C/C=C/c2ccco2)SC1=S	76	·	·	–	–	–
CCOC(=O)Cn1c2ccccc2n2nc(CCC(=O)O)c(=O)nc12	–	·	–	–	–	–
